# Measurements reported in publication PMC7819943, “Rice protein-binding microarrays: a tool to detect cis-acting elements near promoter regions in rice”.
# Over roughly 39,000 sequences, “fluorescence intensity (a.u.)” has its median near 4,300; the highest 2% begin near 39,000. Many of the other results were omitted from the sample, so the highest values are more common in it than they were.
# Target: T1, OsSMF1 (Oryza sativa, UniProt Q6ZLB0 1-436)
# T1 sequence: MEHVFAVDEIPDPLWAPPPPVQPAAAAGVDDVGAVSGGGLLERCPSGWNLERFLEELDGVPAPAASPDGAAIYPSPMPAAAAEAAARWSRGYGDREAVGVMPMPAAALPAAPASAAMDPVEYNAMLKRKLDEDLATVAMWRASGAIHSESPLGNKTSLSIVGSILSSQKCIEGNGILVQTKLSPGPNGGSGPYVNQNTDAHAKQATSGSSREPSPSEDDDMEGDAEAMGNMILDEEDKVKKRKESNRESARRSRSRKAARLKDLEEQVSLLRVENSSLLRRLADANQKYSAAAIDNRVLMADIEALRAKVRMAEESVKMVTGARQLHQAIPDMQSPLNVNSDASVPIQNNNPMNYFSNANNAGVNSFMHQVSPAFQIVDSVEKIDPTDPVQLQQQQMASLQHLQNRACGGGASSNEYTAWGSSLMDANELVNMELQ
# Test: protein-binding microarray (RPBM); PBS, 2% BSA, 51.3 ng/ul salmon testes DNA, 50 uM zinc acetate, 200 nM TF, 25 C, 1 h; high values mean tight binding
# Conditions: protein: recombinant; tags: N-terminal polyhistidine and DsRed monomer fusion (pET32a); chain copies: 2; label: CyDye5-dUTP incorporated in the synthesized complementary strand; 3' TTTTT single-stranded linker to array surface; dsDNA, one strand shown
# Procedure, shortened: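 For the binding signal, per-feature fluorescence intensity was read in arbitrary units on an Axon 4000B scanner. Before scanning, a 2% BSA-blocked custom Agilent array made double-stranded with Cy5-dUTP was washed after 1 h at 25 °C with 200 nM protein and 50 µM zinc acetate. The proteins were Ni–NTA-purified transcription factors with N-terminal polyhistidine and DsRed fusions, expressed in E. coli BL21-CodonPlus.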
row,Sequence,binding signal
1,TCCCCACATCACCCAACACGAGCTCACCACCACCACCACCCGGAGTCACCTAGTGCAG,3500 fluorescence intensity (a.u.)
2,ACCTGGTAACTGAACACAGGATGGAAACTCTGAATAATGACGGAGTCACCTAGTGCAG,3250 fluorescence intensity (a.u.)
3,CGCAGCAAGCGTCACGTCACCAACTGTTTGCTCCAACTGTCGGAGTCACCTAGTGCAG,9370 fluorescence intensity (a.u.)
4,GCAAGCAAAGAAAGTTGTCATCATCCCAATCCTCCTCCGCCGGAGTCACCTAGTGCAG,4050 fluorescence intensity (a.u.)
5,GTAAAGCCTCGATATATCGATCGATTCCAGCTGTGGCACCCGGAGTCACCTAGTGCAG,3620 fluorescence intensity (a.u.)
6,GAAGTGGTTCTGCACTGTGATTTGAAGCCTAGCAACGTGCCGGAGTCACCTAGTGCAG,35800 fluorescence intensity (a.u.)
7,GAGCTTCTGACTCATCTTTACTAGGAAGGGTCTTTTCAAGCGGAGTCACCTAGTGCAG,39100 fluorescence intensity (a.u.)
8,GACGTTAGTGATCAGCTGGGTTAATTAATTACGTGGCTAACGGAGTCACCTAGTGCAG,7210 fluorescence intensity (a.u.)
9,CACAAATGAAGAAACAAGGTGTTGCATCACCAGTCATGGGCGGAGTCACCTAGTGCAG,6740 fluorescence intensity (a.u.)
10,GTTCCACATTTCAGCATTAATGAATTGGCATACGTGATGACGGAGTCACCTAGTGCAG,3360 fluorescence intensity (a.u.)
11,AAACGATAATATACCTTGTATAGTCATCCAACTCTTATTTCGGAGTCACCTAGTGCAG,3630 fluorescence intensity (a.u.)
12,TTTTATCACATCGTTTTAATTTCAACCAAACTTTCAATTTCGGAGTCACCTAGTGCAG,32600 fluorescence intensity (a.u.)
13,GCCTAATTACATCATGATTTGACAATGTTGTGCTACAGTACGGAGTCACCTAGTGCAG,4210 fluorescence intensity (a.u.)
14,TGGCCCATCAGAGTCAGAGCCGCCGCCGACTCCAGATTCCCGGAGTCACCTAGTGCAG,3220 fluorescence intensity (a.u.)
15,TGATACATTACTCAAGGAAACAGTCACACAGTCTATCACGCGGAGTCACCTAGTGCAG,3200 fluorescence intensity (a.u.)
16,GCTGGCCCATCTCCTTGCCCACCCATGGGCCTGAAAGCCGCGGAGTCACCTAGTGCAG,49900 fluorescence intensity (a.u.)
17,ATCGAATGATCTAACGGCTCACACACTCCCACGCACTTTGCGGAGTCACCTAGTGCAG,3290 fluorescence intensity (a.u.)
18,AAGAAACAACACACGTTAGCATTTCACTGCTATTAAGTTCCGGAGTCACCTAGTGCAG,5010 fluorescence intensity (a.u.)
19,GTTTTATTGTTGAATTTTATATATTGTCACGTCCCCTTTTCGGAGTCACCTAGTGCAG,4350 fluorescence intensity (a.u.)
20,GTAATTAAATTAAATTAAATTGATTAATACCAACCCTGGTCGGAGTCACCTAGTGCAG,24500 fluorescence intensity (a.u.)
21,ATAACCGCCCTAATTTACTTTAGCATACGTGGAGTACAAGCGGAGTCACCTAGTGCAG,6900 fluorescence intensity (a.u.)
22,GCTTAATAAATTCGTCTCGCGGTTTAATGTTGGATTCTGTCGGAGTCACCTAGTGCAG,3670 fluorescence intensity (a.u.)
23,TGTGACACATGTTACACATAATTATTATGTGAGTGGTAAACGGAGTCACCTAGTGCAG,4020 fluorescence intensity (a.u.)
24,CCCAGCACCCTACTACACCAACATACTCCTACGTGGAGCACGGAGTCACCTAGTGCAG,6040 fluorescence intensity (a.u.)

row,Sequence,binding signal
1,CAGAATATTTTGTCAGTCACTCTTGATCACTCTAGCAACACGGAGTCACCTAGTGCAG,3980 fluorescence intensity (a.u.)
2,ACATCACCACCCACCTCACCCTGCCGCTCCCGAGCGCGATCGGAGTCACCTAGTGCAG,4000 fluorescence intensity (a.u.)
3,TTTAACTATGAGAATATATAGTACGTGTTGAGACATGAAACGGAGTCACCTAGTGCAG,27800 fluorescence intensity (a.u.)
4,TTGGGGAAAAGTTTTGAGTTTGATTGTCACATCGGATATACGGAGTCACCTAGTGCAG,53000 fluorescence intensity (a.u.)
5,CTTTTGGCAAAATCCGTGATGCAGCATCGATCCCTGTCAACGGAGTCACCTAGTGCAG,39800 fluorescence intensity (a.u.)
6,AATCTCGGTGCTGAGTGGACATGAATGAATGATGGAATCTCGGAGTCACCTAGTGCAG,4150 fluorescence intensity (a.u.)
7,CAACACCCGTCCGCCAGAGAAGACCATCGTGACGCCACTCCGGAGTCACCTAGTGCAG,4880 fluorescence intensity (a.u.)
8,CCATATAGGAATTTAAAACTAACTAAAATTCGGAATAAACCGGAGTCACCTAGTGCAG,3400 fluorescence intensity (a.u.)
9,CGTCGATTAATTTCCCTGGTAAATACGAAATGTTCATGGTCGGAGTCACCTAGTGCAG,39600 fluorescence intensity (a.u.)
10,GGAACTTCTGTTTAGGCATTTGCACCTGAAATATGATCTGCGGAGTCACCTAGTGCAG,3190 fluorescence intensity (a.u.)
11,GTGTGCTCTTGCATACATACTTGGGCTTATCTAGCTGCGTCGGAGTCACCTAGTGCAG,5510 fluorescence intensity (a.u.)
12,TTGTACCAGCTAACTCATCACCACGCAGGCCAGAGTAGTACGGAGTCACCTAGTGCAG,45900 fluorescence intensity (a.u.)
13,GTCCGTCGCGCGTCACCGCGTGCCTCGCCACGCCCACGCCCGGAGTCACCTAGTGCAG,5090 fluorescence intensity (a.u.)
14,AACGGGGCCTCGTAGCAACAGCTCTGACGCACGTGACCTCCGGAGTCACCTAGTGCAG,5400 fluorescence intensity (a.u.)
15,TTTCTCTGAACGACCGGCCACGTTAAACTAAGGCCAAGTCCGGAGTCACCTAGTGCAG,65500 fluorescence intensity (a.u.)
16,GAGAGATCGTACACGAGTCATTTCAACTCGGACAATTTGCCGGAGTCACCTAGTGCAG,3180 fluorescence intensity (a.u.)
17,AGTTCCTAATATTTCTCAATGTATATATGTACTCATTCCTCGGAGTCACCTAGTGCAG,3800 fluorescence intensity (a.u.)
18,GGCCATGTTGAATGACGCGTTGCTCTCCCTACTCTACGGACGGAGTCACCTAGTGCAG,49100 fluorescence intensity (a.u.)
19,CGGACTGAGCTGCCTCGCCCGCCTCCGAGCAGTTGGGGAACGGAGTCACCTAGTGCAG,40900 fluorescence intensity (a.u.)
20,GGGTCATATAGAGACGACGATCAAATTTACCTTATTTTAACGGAGTCACCTAGTGCAG,3240 fluorescence intensity (a.u.)
21,AAGAAATCTCTTCATAGATCTCCTGATGAAAGAATTTAACCGGAGTCACCTAGTGCAG,3730 fluorescence intensity (a.u.)
22,ATTGATGTTACATGCCTCGCAAGCGATGACACGGCAAGCTCGGAGTCACCTAGTGCAG,5060 fluorescence intensity (a.u.)
23,CACCCATCTCCTTGCCGGCCTCTCCACCCCGCCTCTTTCGCGGAGTCACCTAGTGCAG,19000 fluorescence intensity (a.u.)
24,ATCTGTTAGGTATTTAATTTATTTTCTTTTGCTATGTCAGCGGAGTCACCTAGTGCAG,3880 fluorescence intensity (a.u.)
